From PubChem BioAssay
KCNQ2 enhance = potentiators of rat KCNQ2 potassium channel; O88943; CHO-K1 KCNQ2, FluxOR thallium flux fluorescence; stronger effect = higher value; B-score at 10 µM; 0.54% of 310,000 active;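 active = fluorescence ratio B-score at least 3 SD of library B-scores, with initial fluorescence B-score within 3 of them, cut at about 5.3 in these data; same plate scores as AID 2156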;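 note: B-score of peak minus minimum over baseline fluorescence ratio after K+ and Tl+ stimulus; positive B-score means potentiation of KCNQ2 with more thallium influx and brighter signal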
KCNQ2 block = KCNQ2 (rat) channel inhibition. O88943. CHO-K1 KCNQ2, FluxOR thallium flux, 20 min; stronger effect = lower value. B-score at 10 µM. 1.1% of 310,000 active;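 active = fluorescence ratio B-score at most minus 3 library SDs, with starting brightness B-score within 2 library SDs, cut at about -5.5 in these data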
Kir21 conf inh = confirmation of mouse Kir2.1 potassium channel inhibitors | shares compounds with KCNQ2 enhance | Kir2.1-expressing cells, FluxOR thallium flux fluorescence; stronger effect = lower value | Tl flux remaining, % of negative control (stronger effect = lower value), % at 10 µM | 41% of 2,300 active | AID 2032;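 active = Primary-screen hit whose thallium flux fell at least 3 control SD below untreated wells in both duplicates, with normal baseline fluorescence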;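 note: 0% = blank wells without stimulus and 100% = stimulated no-compound controls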
HEK293 ctr = parental HEK293 activity in Kir2.1 inhibitor counter-screen; parental HEK293 cells, FluxOR thallium flux fluorescence; 0% = unstimulated blank wells; 19% of 2,300 active; FluxOR signal as % of negative control (100 = no effect), % at 10 µM; shares compounds with KCNQ2 enhance;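 active = dye signal at least 3 control SD above or below untreated wells in both duplicates, raw fluorescence within 3, either direction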;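 note: percent is based on the flux ratio of peak minus minimum fluorescence over baseline F0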
CHO-K1 Tl ctr = alters thallium flux in parental CHO-K1 cells, KCNQ2 counter-screen | shares compounds with KCNQ2 enhance | FluxOR thallium flux fluorescence; zero = vehicle mean+3SD, 100% = vehicle-minus-blank window | activity increase over 3SD of controls, % at 10 µM | 43% of 1,200 active | AID 2282;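 active = signal rise of at least 3 SD above the untreated control mean, in both duplicate wells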;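 note: counter screen of KCNQ2 potentiator hits so any rise reflects channel-independent effects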
KCNQ1 sel pot = selectivity of KCNQ2 potentiators: effect on human KCNQ1. CHO KCNQ1 stable, FluxOR thallium flux fluorescence; beyond 3SD, as % of vehicle-control signal. activation over 3SD threshold, % at 10 µM. AID 2283. 28% of 1,200 active. shares compounds with KCNQ2 enhance;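 active = fluorescence ratio rise of at least 3 SD of vehicle wells above their mean, in both replicate wells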;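 note: 0% = vehicle mean plus 3 SD and 100% = vehicle minus unstimulated blank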
KCNQ2 pot confirm = confirmation of rat KCNQ2 potassium channel potentiators | shares compounds with KCNQ2 enhance | CHO-KCNQ2 cells, FluxOR thallium flux fluorescence | potentiation, less the hit threshold, % at 10 µM | 68% of 1,200 active;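 active = fluorescence ratio rising 3 SD or more over the vehicle control mean in both replicates, plus primary screen hit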;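 note: peak minus minimum thallium fluorescence divided by baseline after K/Tl stimulus; 0% = vehicle mean plus 3 SD and 100% = vehicle minus unstimulated blank difference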
Kir21 spec = mouse Kir2.1 off-target activity of KCNQ2 potentiators. shares compounds with KCNQ2 enhance. HEK293 Kir2.1, FluxOR thallium flux fluorescence. activity over 3SD threshold, % at 10 µM. 2% of 1,200 active. AID 2345;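 active = fluorescence ratio rise of at least 3 SD above the vehicle-control mean, seen in both replicates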;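 note: 0% = vehicle mean plus 3 SD and 100% = vehicle minus no-stimulus blank window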
KCNQ2 W236L pot = rat KCNQ2 W236L mutant potentiation by KCNQ2 potentiators. AID 2558. current increase over 3SD of negative controls (%), stronger effect = higher value, % at 25 µM. shares compounds with KCNQ2 enhance. CHO KCNQ2-W236L, automated patch clamp current. 10% of 940 active;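 active = current increase at least 3 SD of the untreated controls above them in both duplicate recordings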
Target sequence (O88943 whole entry W236L, looked up): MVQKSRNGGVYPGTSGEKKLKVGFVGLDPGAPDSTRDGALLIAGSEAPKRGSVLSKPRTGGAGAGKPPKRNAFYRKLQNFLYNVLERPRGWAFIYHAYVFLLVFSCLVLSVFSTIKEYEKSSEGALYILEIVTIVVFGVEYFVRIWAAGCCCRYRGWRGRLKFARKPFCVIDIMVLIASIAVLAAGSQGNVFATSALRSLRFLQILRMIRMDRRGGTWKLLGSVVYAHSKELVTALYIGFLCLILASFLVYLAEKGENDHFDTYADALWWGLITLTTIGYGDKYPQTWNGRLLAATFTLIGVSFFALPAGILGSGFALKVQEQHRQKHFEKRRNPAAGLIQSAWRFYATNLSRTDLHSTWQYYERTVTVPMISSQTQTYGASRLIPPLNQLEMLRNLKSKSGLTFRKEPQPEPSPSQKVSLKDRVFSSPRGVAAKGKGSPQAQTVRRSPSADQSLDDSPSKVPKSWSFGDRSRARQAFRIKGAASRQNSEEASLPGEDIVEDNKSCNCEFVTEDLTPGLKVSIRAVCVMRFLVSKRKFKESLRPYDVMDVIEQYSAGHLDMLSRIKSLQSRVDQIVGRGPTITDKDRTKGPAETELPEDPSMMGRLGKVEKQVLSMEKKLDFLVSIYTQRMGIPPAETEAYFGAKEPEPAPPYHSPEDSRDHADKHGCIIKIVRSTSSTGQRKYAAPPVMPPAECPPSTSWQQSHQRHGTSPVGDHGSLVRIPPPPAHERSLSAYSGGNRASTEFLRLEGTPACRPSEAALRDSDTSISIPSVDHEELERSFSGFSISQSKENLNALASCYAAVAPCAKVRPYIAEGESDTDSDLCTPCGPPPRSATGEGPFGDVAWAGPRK
* marks the source's active call; other numbers are inactive results; i = inactive; / = no result given. Sampled rows, rich in hits. Any-hit rate of the full collection: about 1.6%.

SMILES | KCNQ2 enhance | KCNQ2 block | Kir21 conf inh | HEK293 ctr | CHO-K1 Tl ctr | KCNQ1 sel pot | KCNQ2 pot confirm | Kir21 spec | others
CCCN(CCC)CC(O)Cn1cc(/C=C/C(=O)c2cccs2)c2ccccc21 (stereo not given) | / | i | / | / | / | / | / | /
CSc1ccccc1NC(=O)CN(C)Cc1cccc(Cl)c1 | / | i | / | / | / | / | / | /
Brc1ccc(/C=N/Nc2ccc3ccccc3n2)cc1 | 1.6 | i | / | / | / | / | / | /
CCOC(=O)CNC(=O)N1CCCC(Cc2ccccc2)(C(=O)OCC)C1 (stereo not given) | / | i | / | / | / | / | / | /
CCCCCCSC1=C(C#N)C(c2ccc(C)o2)CC(=O)N1 (stereo not given) | / | i | 60%* | i | / | / | / | /
Cc1cc(OCC(=O)N2CCN(c3ccccn3)CC2)c(C)cc1Br | / | i | / | / | / | / | / | /
CC(=O)Nc1ccc(NC(=O)c2c(C)nn(-c3ccccc3)c2Cl)cc1C | / | i | / | / | / | / | / | /
CCOc1ccc(S(=O)(=O)NCCC(=O)NCC(c2cccs2)N2CCOCC2)cc1 (stereo not given) | 1.6 | i | / | / | / | / | / | /
COc1ccc(CC(C)Nc2cccc(SC)c2)cc1 (stereo not given) | / | i | / | / | / | / | / | /
COc1ccc2nc(C)c3c(c2c1)OC(C(C)(Cl)Br)C3 (stereo not given) | / | i | / | / | / | / | / | /
Cc1cccc(Nc2nc(NCc3ccco3)c3ccccc3n2)c1 | / | i | 62%* | i | / | / | / | /
CC(C)(C)c1ccc(-c2cc(C(=O)NNC(=O)Nc3ccccc3)c3ccccc3n2)cc1 | / | i | / | / | / | / | / | /
COc1ccc(CC(=O)Nc2cccc(-c3nnc(-c4ccc(C)cc4)o3)c2)cc1OC | / | i | / | / | / | / | / | /
CCCc1cc(=O)[nH]c(SCC(=O)c2cc(C)n(CC(F)(F)F)c2C)n1 | 6.4* | i | i | i | -13 | 74* | -16 | -48
COc1c(Cl)cc(C(=O)NCc2ccco2)cc1Cl | / | i | / | / | / | / | / | /
COc1ccc(NC(=O)CN(C)C(=O)c2ccc(OCc3ccccc3)c(OC)c2)cc1 | / | i | / | / | / | / | / | /
O=C(N/N=C/c1ccco1)c1cc(-c2ccc3ccccc3c2)n[nH]1 | 9.2* | i | i | i | 54* | -13 | 32* | -27 | KCNQ2 W236L pot=i
CCCCCOc1ccc(Br)cc1/C(C)=N/NC1=NCCN1 | / | i | 16%* | i | / | / | / | /
Cc1cc(C)c(S(=O)(=O)c2ccccc2C)c(OCCN(C)C)n1 | / | i | / | / | / | / | / | /
S=C(NCCc1ccc(Cl)cc1)NCc1ccccc1 | / | i | i | i | / | / | / | /
COc1ccc(C2SCC(=O)N2Cc2ccccc2)cc1 (stereo not given) | / | i | / | / | / | / | / | /
Cc1ccc(S(=O)(=O)c2ccc(C)cc2)cc1 | 0.96 | i | / | / | / | / | / | /
Cc1cc(C(C)(C)C)ccc1OCCN(C)C | / | i | / | / | / | / | / | /
Cc1ccc(C(C2C(=O)CC(C)(C)CC2=O)C2C(=O)CC(C)(C)CC2=O)s1 | 5.6* | i | i | i | -1 | -20 | -31 | -58
O=C(Nc1scc(-c2ccc(Br)cc2)c1C(=O)O)c1ccccc1F | 5.3* | i | i | 186%* | -10 | -13 | 34* | -28 | KCNQ2 W236L pot=i
COc1nnc(-c2ccc(N3CCOCC3)c(NC(=O)C3CCCCC3)c2)c2ccccc12 | / | i | / | / | / | / | / | /
COc1ccc(C(=O)Nc2nnc(-c3ccc(F)cc3)s2)c(OC)c1 | 10* | i | i | i | -33 | 19* | -14 | -38
COCCNC(=S)NCCc1ccc(Cl)cc1Cl | / | i | / | / | / | / | / | /
